NOMO-1 viab = NOMO-1 AML cell viability reduction, primary screen, STK33 inhibitor project, CellTiter-Glo luminescence. NOMO-1 AML viability, 72 h. inhibition, % (concentration not given with the values). 7.5% of 37,000 active. AID 2330, 2010; in the data active means inhibition above about 80%; inconclusive means no clear call, values can overlap the other calls
PD-1 reverse act = activators reversing PD-1 mediated T-cell inhibition, primary screen, luminescence, primary human CD4 T cells, PD-L1 beads; CellTiter-Glo 96 h; activation, % (concentration not given with the values); 29,000 tested, under 10 active; AID 2316, 2010; call rule not given here
U2OS ROS induce = ROS inducers in U2OS cancer cells, primary screen, cell-based, H2DCF-DA fluorescence; 2% of 46,000 active; ROS induction (% of piperlongumine), % at 10 µM; U2OS ROS induction; in the data active means ROS induction above about 79%, passing the limit was not always enough; inconclusive means no clear call, values can overlap the other calls
YB-1 expression = inhibitors of YB-1 gene expression, primary screen, cell-based, fluorescence; delta delta Cp (YB-1 minus CDIP) (concentration not given with the values); U2OS, qRT-PCR YB-1 vs CDIP delta delta Cp, 16 h; hits give high values; zero = DMSO, each unit about twofold; 0.37% of 30,000 active;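 active means delta delta Cp rounded down to an integer at or above 3, about 3 SD of DMSO wells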;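 further: higher means less YB-1 transcript or more CDIP transcript relative to DMSO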
Of the large screens only hits and unclear results are named; the others gave an inactive call. The full list was thinned out, with hits kept by preference.

COc1ccc(C(=O)Nc2ccc(C(O)(C(F)(F)F)C(F)(F)F)cc2)cc1	NOMO-1 viab 109.7
COc1ccc(NC(=O)Nc2cccc3c2O[C@@H](CN(C)Cc2ccc(C(=O)Nc4ccccc4N)cc2)[C@@H](C)CN([C@@H](C)CO)C3=O)cc1	NOMO-1 viab 129
Cc1ccc(S(=O)(=O)N(C)C2CCCCC2)cc1-c1nnc2c3ccccc3c(C)nn12	none (no result: NOMO-1 viab, PD-1 reverse act, YB-1 expression)
Fc1ccc(Nc2cccc3nonc23)cc1	none (no result: NOMO-1 viab, PD-1 reverse act, YB-1 expression)
COc1cc(/C=C2\Oc3cc(O)ccc3C2=O)ccc1O	none
CCOc1ccccc1-c1nnc(SCC(=O)Nc2ccc(I)cc2)o1	NOMO-1 viab 119 (no result: YB-1 expression)
C[C@@H]1CN([C@H](C)CO)C(=O)c2cc(NS(=O)(=O)c3ccc(Cl)cc3)ccc2O[C@@H]1CN(C)Cc1ccc(Oc2ccccc2)cc1	NOMO-1 viab 122
C[C@H](CO)N1C[C@H](C)[C@H](CN(C)Cc2ccc(Cl)c(Cl)c2)Oc2c(NC(=O)C3CCCCC3)cccc2C1=O	NOMO-1 viab 92
O=C(Cn1c(=O)oc2cc(S(=O)(=O)NCc3ccccc3)ccc21)Nc1ccc(F)cc1	none (no result: NOMO-1 viab, PD-1 reverse act, YB-1 expression)
CC1CCCCC1NC(=O)c1cnn2c(C(F)(F)F)cc(-c3ccccc3)nc12 (configuration not stated)	U2OS ROS induce 134.1 (no result: NOMO-1 viab, PD-1 reverse act, YB-1 expression)
C=CC[C@]1(C(=O)NCCCOC)N=C(c2ccc(OCCCO)cc2)O[C@H]1c1ccccc1	none (no result: NOMO-1 viab, PD-1 reverse act)
CC(=O)Nc1nonc1-c1nc2ccccc2n1Cc1ccccc1Br	NOMO-1 viab 115 (no result: YB-1 expression)
CC1(C)C(=O)[C@@H]2C[C@@]3(O)C4=CC(=O)O[C@@H](c5ccoc5)[C@]4(C)CCC3[C@@](C)(C2=O)[C@H]1CC(=O)O (some centres not stated)	none (no result: PD-1 reverse act)
C/C=C(/C)C(=O)OC1c2c(ccc3ccc(=O)oc23)OC(C)(C)C1OC(=O)/C(C)=C\C (configuration not stated)	NOMO-1 viab 111
COc1cc2c(cc1-c1coc3c4c(ccc3c1=O)OC(C)(C)C=C4)OCO2	NOMO-1 viab 86.9
CC1=CC2OC3[C@H](O)C[C@](C)([C@@]2(CO)CC1=O)[C@]31CO1 (some centres not stated)	NOMO-1 viab 119
COc1ccc(-c2nnc3c4ccccc4c(C)nn23)cc1S(=O)(=O)NCc1ccccc1	none (no result: YB-1 expression)
COc1ccc(Cl)cc1NC(=O)C12CCC(C)(c3nc4ccccc4nc31)C2(C)C (configuration not stated)	none (no result: YB-1 expression)
C[C@H]1CN([C@@H](C)CO)C(=O)c2cccc(NC(=O)C3CCCCC3)c2O[C@H]1CN(C)Cc1ccc(-c2ccccc2)cc1	NOMO-1 viab 87
COc1cc(O)cc2c1C(=O)OC(C)C2 (configuration not stated)	none
C[C@@H]1CN([C@@H](C)CO)C(=O)c2cccc(NS(=O)(=O)c3cccs3)c2O[C@@H]1CN(C)Cc1ccc(-c2ccccc2)cc1	none (no result: PD-1 reverse act)
C[C@@H]1CN([C@H](C)CO)C(=O)Cc2cc(NS(=O)(=O)c3ccc(Cl)cc3)ccc2O[C@H]1CN(C)CC1CCCCC1	NOMO-1 viab 127
Cc1ccc(C)c(NC(=O)CN(c2cccc(F)c2)S(C)(=O)=O)c1	none (no result: YB-1 expression)
CC1(C)Cc2nc3sc4c(SCC(=O)NCc5ccccc5)ncnc4c3cc2CO1	NOMO-1 viab 119 (no result: YB-1 expression)
COc1cccc(-c2cc(=O)c3cc(OC)ccc3o2)c1	none (no result: PD-1 reverse act)
C[C@H]1CN([C@@H](C)CO)C(=O)c2cccc(NC(=O)C3CCCCC3)c2O[C@@H]1CN(C)C(=O)Nc1ccc(C(F)(F)F)cc1	none
C[C@H](CO)N1C[C@H](C)[C@H](CN(C)Cc2ccc(C(=O)Nc3ccccc3N)cc2)Oc2ccc(NC(=O)c3ccncc3)cc2CC1=O	NOMO-1 viab 128
C[C@H]1CN([C@@H](C)CO)C(=O)Cc2cc(NC(=O)Nc3ccc(C(F)(F)F)cc3)ccc2O[C@H]1CN(C)Cc1ccccc1	NOMO-1 viab 84.5 (no result: PD-1 reverse act)
CCc1cc2c(SCC(=O)N3CCc4ccccc43)ncnc2s1	none (no result: YB-1 expression)
CCOC(=O)CN(c1c(C)cccc1C)S(C)(=O)=O	none (no result: YB-1 expression)
